In PubChem BioAssay (Tox21):
Values joined by “and” are separate entries in the source; they are usually repeats but may differ in a detail not shown here. Equal entries are not always repeated. Inconclusive results are not listed. More than one record can exist for a structure, and the calls need not agree. Active and inactive are the calls of the source. Calls follow the shape of the dose curve; as a rule, active = well fitted curve in the direction sought with a large enough effect in the repeat runs; inconclusive = weak or mixed curves; inactive = no such curve, though single readings can be large; an effect the other way counts as inactive or inconclusive.

Columns and labels:
[1] = qHTS RealTime-Glo MT Cell Viability Assay in HepG2 cells - 40 hour (AID 1224870); also: nearly all actives have a fitted effect of over 50% in size
Procedure, shortened: (§1)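 HepG2 cells mixed with RealTime-Glo MT reagents (NanoLuc plus cell-permeant prosubstrate) were seeded at 600 cells/well, incubated 5 h at 37 C/5% CO2, then pinned with compounds in DMSO; nonlytic luminescence tracked viability during 40 h treatment.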

[2] = A CellTox Green Cytotoxicity Assay to monitor cytotoxicity in HEK293 cells - 40 hour (AID 1224871); also: nearly all actives have a fitted effect of over 45% in size; also: potency is read from the fitted curve at half-maximal effect
Procedure, shortened: (§2)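 Seeding of HEK293 cells together with cytotoxicity dye preceded a 5 h incubation at 37 C/5% CO2. Test compounds in DMSO were then added and fluorescence monitored across 40 h.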

[3] = qHTS RealTime-Glo MT Cell Viability Assay in HEK293 cells - 16 hour (AID 1224872); also: top concentration of the series differs between compounds; nearly all actives have a fitted effect of over 50% in size
Procedure, shortened: (§3)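 HEK293 cells seeded with NanoLuc/prosubstrate reagent, rested 5 h at 37 C, then dosed and kept at 37 C up to 40 h. Nonlytic real-time luminescence from viable cells read at 0, 8, 16, 24, 32 and 40 h.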

[4] = qHTS RealTime-Glo MT Cell Viability Assay in HepG2 cells - 8 hour (AID 1224873); also: nearly all actives have a fitted effect of over 55% in size
Procedure, shortened: as §1

[5] = qHTS RealTime-Glo MT Cell Viability Assay in HEK293 cells - 40 hour (AID 1224874); settings: RealTime-Glo luminescence; max response: stronger effect = lower value; also: nearly all actives have a fitted effect of over 50% in size
Procedure, shortened: (§4)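 Tox21 screen in HEK293 using RealTime-Glo MT chemistry, with cells and reagent co-dispensed. Luminescence proportional to viable cell number was captured at intervals during 40 h compound exposure at 37 C.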

[6] = A CellTox Green Cytotoxicity Assay to monitor cytotoxicity in HEK293 cells - 24 hour (AID 1224875); also: series mostly up to about 77 µM; nearly all actives have a fitted effect of over 45% in size
Procedure, shortened: as §2

[7] = A CellTox Green Cytotoxicity Assay to monitor cytotoxicity in HepG2 cells - 16 hour (AID 1224876); also: nearly all actives have a fitted effect of over 45% in size
Procedure, shortened: (§5)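 Nonlytic assay: viable cells exclude the dye, so fluorescence scales with cell death. HepG2 at 600 cells/well, compounds added after 5 h, signal read across 40 h.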

[8] = qHTS RealTime-Glo MT Cell Viability Assay in HepG2 cells - 32 hour (AID 1224877); also: nearly all actives have a fitted effect of over 55% in size
Procedure, shortened: (§6)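 HepG2 cells (600/well) were dispensed with RealTime-Glo reagents, incubated 5 h at 37 °C, then treated with compounds in DMSO for up to 40 h. Nonlytic NanoLuc luminescence reflecting viable cells was read at each stated time point.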

[9] = A CellTox Green Cytotoxicity Assay to monitor cytotoxicity in HepG2 cells - 24 hour (AID 1224878); also: nearly all actives have a fitted effect of over 45% in size
Procedure, shortened: as §5

[10] = A CellTox Green Cytotoxicity Assay to monitor cytotoxicity in HepG2 cells - 40 hour (AID 1224879); also: nearly all actives have a fitted effect of over 40% in size
Procedure, shortened: as §5

[11] = qHTS RealTime-Glo MT Cell Viability Assay in HEK293 cells - 0 hour (AID 1224880)
Procedure, shortened: as §4

[12] = A CellTox Green Cytotoxicity Assay to monitor cytotoxicity in HEK293 cells - 32 hour (AID 1224881); also: nearly all actives have a fitted effect of over 40% in size; also: potency is read from the fitted curve at half-maximal effect
Procedure, shortened: as §2

[13] = A CellTox Green Cytotoxicity Assay to monitor cytotoxicity in HepG2 cells - 0 hour (AID 1224882); also: nearly all actives have a fitted effect of over 35% in size
Procedure, shortened: as §5

[14] = A CellTox Green Cytotoxicity Assay to monitor cytotoxicity in HepG2 cells - 32 hour (AID 1224883); also: nearly all actives have a fitted effect of over 50% in size
Procedure, shortened: as §5

[15] = A CellTox Green Cytotoxicity Assay to monitor cytotoxicity in HEK293 cells - 8 hour (AID 1224884); also: nearly all actives have a fitted effect of over 35% in size
Procedure, shortened: as §2

[16] = qHTS RealTime-Glo MT Cell Viability Assay in HepG2 cells - 16 hour (AID 1224885); also: nearly all actives have a fitted effect of over 50% in size
Procedure, shortened: as §6

[17] = qHTS RealTime-Glo MT Cell Viability Assay in HEK293 cells - 24 hour (AID 1224886)
Procedure, shortened: as §3

[18] = qHTS RealTime-Glo MT Cell Viability Assay in HEK293 cells - 8 hour (AID 1224887)
Procedure, shortened: as §4

[19] = A CellTox Green Cytotoxicity Assay to monitor cytotoxicity in HEK293 cells - 16 hour (AID 1224888); also: nearly all actives have a fitted effect of over 35% in size
Procedure, shortened: as §2

[20] = qHTS RealTime-Glo MT Cell Viability Assay in HepG2 cells - 0 hour (AID 1224889); also: nearly all actives have a fitted effect of over 50% in size
Procedure, shortened: as §6
% is scaled to controls: 0 for no effect and ±100 for the full control effect.

CC(C)=CCl
inactive: outcome [1] | Potency [2] | Potency [3] | Potency [4] | max response [5] 8.16% and 2.09% | Potency [6] | outcome [7] | outcome [8] | Potency [9] | Potency [10] | outcome [11] | Potency [12] | outcome [13] | Potency [14] | outcome [15] | Potency [16] | Potency [17] | Potency [18] | Potency [19] | Potency [20]

CCCCCCO
inactive: outcome [1] | Potency [2] | Potency [3] | Potency [4] | max response [5] -0.525% and 0.519% | Potency [6] | outcome [7] | outcome [8] | Potency [9] | Potency [10] | outcome [11] | Potency [12] | outcome [13] | Potency [14] | outcome [15] | Potency [16] | Potency [17] | Potency [18] | Potency [19] | Potency [20]

C[Si]1(C)O[Si](C)(C)O[Si](C)(C)O[Si](C)(C)O1
inactive: outcome [1] | Potency [2] | Potency [3] | Potency [4] | max response [5] 3.24% and 9.03% | Potency [6] | outcome [7] | outcome [8] | Potency [9] | Potency [10] | outcome [11] | Potency [12] | outcome [13] | Potency [14] | outcome [15] | Potency [16] | Potency [17] | Potency [18] | Potency [19] | Potency [20]

CCCCCCCCCCO
24.6 µM (active) and inactive: Potency [2]
inactive: outcome [1] | Potency [3] | Potency [4] | max response [5] 1.72% and 1.45% | outcome [7] | outcome [8] | Potency [9] | Potency [10] | outcome [11] | outcome [13] | Potency [14] | outcome [15] | Potency [16] | Potency [17] | Potency [18]
39 µM (active) and inactive: Potency [12]

OCc1ccccc1
inactive: outcome [1] | Potency [2] | Potency [3] | Potency [4] | max response [5] -3.29% and 13.4% | Potency [6] | outcome [7] | outcome [8] | Potency [9] | Potency [10] | outcome [11] | Potency [12] | outcome [13] | Potency [14] | outcome [15] | Potency [16] | Potency [17] | Potency [18] | Potency [19] | Potency [20]

CCOC(=O)c1ccc(N)cc1
inactive: outcome [1] | Potency [2] | Potency [3] | Potency [4] | max response [5] -17.4% | Potency [6] | outcome [7] | outcome [8] | Potency [9] | Potency [10] | outcome [11] | Potency [12] | outcome [13] | Potency [14] | outcome [15] | Potency [16] | Potency [17] | Potency [18] | Potency [19] | Potency [20]

O=S(=O)(O)c1ccccc1
inactive: outcome [1] | Potency [2] | Potency [3] | Potency [4] | max response [5] 0.0472% and -6.62% | Potency [6] | outcome [7] | outcome [8] | Potency [9] | Potency [10] | outcome [11] | Potency [12] | outcome [13] | Potency [14] | outcome [15] | Potency [16] | Potency [17] | Potency [18] | Potency [19] | Potency [20]

COC(=O)CCCC(=O)OC
inactive: outcome [1] | Potency [2] | Potency [3] | Potency [4] | max response [5] 4.51% and 15.2% | Potency [6] | outcome [7] | outcome [8] | Potency [9] | Potency [10] | outcome [11] | Potency [12] | outcome [13] | Potency [14] | outcome [15] | Potency [16] | Potency [17] | Potency [18] | Potency [19] | Potency [20]
